Here are results for 26 molecules from PubChem BioAssay (Tox21).

Experiment [1] in a line: qHTS assay for small molecule agonists of the p53 signaling pathway (AID 651631; calls by dose curve; also: nearly all actives have a fitted effect of over 15% in size). An outline of the steps:
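HCT-116 cells carrying a stable p53 response element–beta-lactamase reporter were plated, rested 5 h at 37 °C, then exposed to compound in DMSO for 16 h at 37 °C; reporter activity was read as FRET substrate fluorescence after 2 h at room temperature.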
Background: In qHTS, concentration-response curves come from the screen itself.

Experiment [2] is described as follows: qHTS assay for small molecules that induce genotoxicity in human embryonic kidney cells expressing luciferase-tagged ATAD5 (AID 651632). Also: nearly all actives have a fitted effect of over 15% in size. Also: potency is read from the fitted curve at half-maximal effect. The method, boiled down:
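ATAD5-luc HEK293T, 2,000 cells/well; cpd or DMSO pin-transferred; 16 hr, 37C/5% CO2; Amplite 30 min RT; luminescence.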

A short description of experiment [3]: qHTS assay for small molecule agonists of the p53 signaling pathway - cell viability (AID 651633; calls by dose curve; also: nearly all actives have a fitted effect of over 30% in size; also: potency is read from the fitted curve at half-maximal effect). The method, boiled down: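 p53RE-bla cells, seeded at 4,000 per well and rested 5 h at 37 C/5% CO2, received compounds in DMSO for 16 h at 37 C. CellTiter-Glo was then added, and luminescence was read after 30 min at room temperature to gauge cytotoxicity.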
Experiment [4] can be described thus: qHTS assay for small molecules that induce genotoxicity in human embryonic kidney cells expressing luciferase-tagged ATAD5 - cell viability (AID 651634; calls by dose curve; also: nearly all actives have a fitted effect of over 25% in size). The method, boiled down: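 Fluorescence from CellTiter-Fluor, reporting protease activity within live cells, served as the viability read-out. HEK293T cells carrying luciferase-tagged ATAD5 had been treated with compound for 15.5 hr at 37C.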

Experiment [5] is described as follows: qHTS assay for small molecule disruptors of the mitochondrial membrane potential - cell viability (AID 720634; calls by dose curve;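 also: human HepG2 liver cancer cells; series mostly up to about 83 µM; nearly all actives have a fitted effect of over 20% in size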). The method, boiled down:
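Cells: HepG2, 2,000/well, attached overnight. Compound 1 hr, 37 C/5% CO2. +m-MPI dye, +CellTiter-Glo 30 min RT. Readout: luminescence (ATP).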

A short description of experiment [6]: qHTS assay to test for compound auto fluorescence at 590 nm (red) in HepG2 cells (AID 720674). An outline of the steps:
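Rose Bengal sodium served as the red fluorophore standard. HepG2 monolayers (overnight attachment, MEM with 10% FBS) were exposed to test compounds for 1 hr at 37 C and read at Ex 540/Em 590 nm.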

The nature of experiment [7]: qHTS assay to test for compound auto fluorescence at 535 nm (green) in HepG2 cells (AID 720675).
A short description of experiment [8]: qHTS assay to test for compound auto fluorescence at 460 nm (blue) in HEK293 cells (AID 720678). An outline of the steps:
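Measured: blue fluorescence (Ex 405/Em 460 nm) of compound-treated HEK293 cells, incubated overnight at 37C with 5% CO2 and scaled to triamterene equivalents.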

A short description of experiment [9]: qHTS assay for small molecule disruptors of the mitochondrial membrane potential (AID 720635). Also: potency is read from the fitted curve at half-maximal effect. The method, boiled down:
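HepG2 cells (2,000/well) attached overnight at 37C, then took compound for 1 hr at 37C, 5% CO2. Mito-MPS dye was added for 30 min; fluorescence was read at 490/535 nm (monomers) and 540/590 nm (aggregates).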

Experiment [10] is described as follows: qHTS assay to test for compound auto fluorescence at 590 nm (red) in HEK293 cells (AID 720679). An outline of the steps: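 Using HEK293 cells at 2,000 per well, the screen added 23 nL of each compound after cell attachment and incubated overnight (37C, 5% CO2). The plate reader then captured red-label fluorescence, Ex/Em 540/590nm.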

Several values for one entry are separate records, joined by “and”; a condition that tells them apart may be missing. Equal values may be shown once. Values without a mark were called inactive. Inconclusive results are not listed. Activity calls are given as the source filed them. Unless noted, calls follow the shape of the dose curve; as a rule, active = well fitted curve in the direction sought with a large enough effect in the repeat runs; inconclusive = weak or mixed curves; inactive = no such curve, though single readings can be large; an effect the other way counts as inactive or inconclusive.
% is scaled to controls: 0 for no effect and ±100 for the full control effect.

Turning to `CCCn1cc[n+](C)c1C`, the Potency result in experiment [1], in experiment [2], in experiment [3] and in [4] was “inactive” in each case. In addition, the outcome in [5], in experiment [6], in experiment [7] and in experiment [8] was inactive.
`Cc1ncc(COP(=O)(O)O)c(C=O)c1O`: the Potency result in [2], in experiment [3], in experiment [4] and in [9] was “inactive” each time. In addition, the result in experiment [5], in experiment [6], in experiment [7] and in [8] was inactive.
As for `NC(CCC(=O)O)C(=O)O` (configuration not stated), the Potency result in experiment [2], in experiment [3], in experiment [4] and in experiment [9] was “inactive” each time. The molecule was classed as inactive in experiment [5], in experiment [6], in experiment [7], in experiment [8] and in [10].
In the case of `CC(=O)NC(=O)c1ccccc1O`, the Potency entry in experiment [2], in experiment [3], in experiment [4] and in [9] was “inactive” throughout. In addition, the outcome in [5], in [6], in [7] and in [8] was inactive.
As to `CN1CC(=O)N/C1=N/C(=O)Nc1cccc(Cl)c1`, the Potency result in experiment [2], in experiment [3] and in [4] was “inactive” each time. Further, the result in experiment [5], in experiment [6], in experiment [7], in [8] and in [10] was inactive. Also, in [9], the Potency is 21.1 µM (active) and 26.6 µM (active).
`COc1cccc(OC)c1C(=O)N[C@@H]1C(=O)N2[C@@H]1SC(C)(C)[C@@H]2C(=O)O`: the Potency entry in experiment [2], in [3], in experiment [4] and in [9] was “inactive” each time. Further, the outcome in experiment [5], in experiment [6], in [7], in [8] and in experiment [10] was inactive.
On to `O=C(O)CNC(=O)c1ccccc1`, for which the Potency result in experiment [2], in experiment [3], in experiment [4] and in experiment [9] was “inactive” in each case. Also, the call in experiment [5], in [6], in experiment [7], in experiment [8] and in [10] was inactive.
With `O=C(O)c1cn(C2CC2)c2cc(N3CCNCC3)c(F)cc2c1=O`, the Potency result in [2], in experiment [3], in experiment [4] and in experiment [9] was “inactive” each time. Moreover, the molecule was called inactive in [5]. Further, the fluorescence, relative to Rose Bengal in experiment [6] is -0.332% [at 18.6 µM]. Further, the fluorescence, % of fluorescein control in [7] was 0.0071% [at 18.6 µM]. The fluorescence, % of triamterene in experiment [8] is 0.0142% [at 18.6 µM]. Besides, in experiment [10], the fluorescence, % of fluorescent control was -0.0071% [at 18.6 µM].
`CCOC(=O)c1ccccc1`: the Potency result in experiment [2], in [3], in [4] and in experiment [9] was “inactive” in each case. Further, the call in experiment [5], in experiment [6] and in experiment [8] was inactive.
`CCC(C(=O)NC(=O)NC(C)=O)c1ccccc1` (configuration not stated): the Potency entry in experiment [2], in [3], in experiment [4] and in experiment [9] was “inactive” throughout. Also, the result in [5], in experiment [6], in [7], in experiment [8] and in [10] was inactive.
For `COc1cc(-c2ccc(=O)[nH]n2)ccc1OC(F)F`, the Potency in experiment [2] was 13.3 µM (active). The Potency result in experiment [3], in [4] and in [9] was “inactive” each time. Moreover, the molecule was classed as inactive in experiment [5], in [6], in experiment [8] and in experiment [10].
For the molecule `O=S(=O)(O)c1cc(O)c(O)c(S(=O)(=O)O)c1`, the Potency result in experiment [2], in experiment [3] and in experiment [4] was “inactive” each time. Further, the call in [5], in experiment [6], in [7] and in [8] was inactive.
For `CC1CCC(CO)CC1` (configuration not stated), the Potency entry in [2], in experiment [3], in experiment [4] and in experiment [9] was “inactive” each time. Also, the molecule was called inactive in [5], in experiment [6], in experiment [7], in experiment [8] and in experiment [10].
Take `CC[C@H]1OC(=O)[C@H](C)[C@@H](O[C@H]2C[C@@](C)(OC)[C@@H](O)[C@H](C)O2)[C@H](C)[C@@H](O[C@@H]2O[C@H](C)C[C@H](N(C)C)[C@H]2O)[C@](C)(OC)C[C@@H](C)C(=O)[C@H](C)[C@@H](O)[C@]1(C)O`: the Potency entry in experiment [2], in [3], in experiment [4] and in experiment [9] was “inactive” throughout. In addition, the molecule was classed as inactive in experiment [5], in [6], in experiment [7], in experiment [8] and in experiment [10].
With `CO/N=C(\C(=O)N[C@@H]1C(=O)N2C(C(=O)O)=C(CSc3nc(=O)c(O)nn3C)CS[C@H]12)c1csc(N)n1`, the Potency entry in [2], in experiment [3], in experiment [4] and in experiment [9] was “inactive” throughout. For the same molecule, the molecule was classed as inactive in [5], in experiment [6], in experiment [7], in experiment [8] and in experiment [10].
As to `C=CCCC(=O)O`, the Potency result in experiment [2], in experiment [3], in [4] and in [9] was “inactive” throughout. Moreover, the molecule was classed as inactive in [5], in experiment [6], in experiment [7], in experiment [8] and in experiment [10].
Regarding `CN1C(C)(C)CC(O)CC1(C)C`, the Potency result in experiment [2], in experiment [3], in experiment [4] and in experiment [9] was “inactive” throughout. Moreover, the outcome in experiment [5], in [6], in [7], in [8] and in experiment [10] was inactive.
With `CC1(C)OC[C@@H](COC(=O)CCc2ccc(OC[C@@H](O)CNCCNC(=O)N3CCOCC3)cc2)O1`, the Potency entry in experiment [2], in experiment [3], in experiment [4] and in [9] was “inactive” throughout. The outcome in [5], in experiment [6], in experiment [7], in experiment [8] and in experiment [10] was inactive.
As to `N[C@@H](CCC(=O)O)C(=O)O`, the Potency entry in experiment [2], in experiment [3], in [4] and in experiment [9] was “inactive” each time. Also, the result in experiment [5], in experiment [6], in [7], in [8] and in experiment [10] was inactive.
Turning to `Cc1nc2ccc(CN(C)c3ccc(C(=O)N[C@@H](CCC(=O)O)C(=O)O)s3)cc2c(=O)[nH]1`, the Potency result in experiment [2], in [4] and in experiment [9] was “inactive” throughout. Besides, in experiment [3], the Potency is 106 nM (active) and 150 nM (active). The molecule was classed as inactive in experiment [5], in [6], in experiment [8] and in experiment [10].
With `CCCCCCC#CC(=O)OC`, the Potency result in experiment [2], in experiment [3], in experiment [4] and in experiment [9] was “inactive” each time. For the same molecule, the molecule was classed as inactive in [5], in experiment [6], in experiment [8] and in experiment [10].
With `Cc1ccnc(NS(=O)(=O)c2ccc(N)cc2)n1`, the Potency entry in experiment [2], in experiment [3], in experiment [4] and in [9] was “inactive” throughout. For the same molecule, in [5], the outcome was inactive. Besides, the fluorescence, relative to Rose Bengal in experiment [6] is 0.0946% [at 18.6 µM]. Also, the fluorescence, % of fluorescein control in experiment [7] was 0.0423% [at 18.6 µM]. The fluorescence, % of triamterene in [8] is 0.0233% [at 18.6 µM]. The fluorescence, % of fluorescent control in [10] was 0.0091% [at 18.6 µM].
`CCCC[N+](C)(CCCC)CCCC`: the Potency entry in experiment [2], in experiment [3], in [4] and in [9] was “inactive” throughout. Also, the molecule was classed as inactive in experiment [5], in experiment [6], in experiment [7], in experiment [8] and in experiment [10].
With `CC(=O)c1ccccc1[N+](=O)[O-]`, the Potency result in experiment [2], in experiment [3], in [4] and in experiment [9] was “inactive” each time. The molecule was called inactive in [5], in [6], in [7], in experiment [8] and in experiment [10].
For `N[C@H](C(=O)O)[C@@H](O)c1ccc(O)c(O)c1`, the Potency entry in experiment [2], in experiment [3] and in [4] was “inactive” throughout. Moreover, the result in experiment [5], in experiment [6], in experiment [7], in [8] and in experiment [10] was inactive. Also, in experiment [9], the Potency was 26.6 µM (active).
As for `CCOC(=O)OC(C)OC1=C(C(=O)Nc2ccccn2)N(C)S(=O)(=O)c2ccccc21` (configuration not stated), the Potency in experiment [2] is 3.35 µM (active). Moreover, the Potency result in [3] and in experiment [4] was “inactive” each time. Further, the outcome in experiment [5], in [6], in [7] and in [8] was inactive.
